# Values joined by “and” are separate entries in the source; they are usually repeats but may differ in a detail not shown here. Equal values may be shown once. Hit rate of the full screen: of about 5,500 compounds, about 2,000 (36%) were called active. Another 18% or so got no clear call; they are omitted. The list shows a part of the results. Unmarked numbers belong to inactive results. No stated cut-off is given here; in the data, active means normalized growth mostly below about 0.91 (no sharp cut-off); inconclusive means no clear call, values can overlap the other calls; inactive means mostly above about 0.92.
# Assay: chemical genetic growth profiling, strain panel (AID 1159580);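 further: tested at 20 µM; growth read once vehicle control cultures reached saturation at 30 °C; 1 = growth at the plate median or of vehicle wells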
# Conditions: S. cerevisiae deletion strains, growth OD
compound,measurement,setting,value
O=C1OC(c2ccc(O)cc2)(c2ccc(O)cc2)c2ccccc21,normalized growth,"locus YAL013W, strain DEP1, stronger effect = lower value",0.999
same,normalized growth,"locus YAL021C, strain ccr4, stronger effect = lower value",0.977
same,normalized growth,"locus YAL026C, strain drs2, stronger effect = lower value",0.978
same,normalized growth,"locus YAL030W, strain snc1, stronger effect = lower value",0.994
same,normalized growth,"locus YBL061C, strain skt5, stronger effect = lower value",0.984
same,normalized growth,"locus YBR009C, strain hhf1, stronger effect = lower value",0.988
same,normalized growth,"locus YBR021W, strain FUR4, stronger effect = lower value",1.01
same,normalized growth,"locus YBR023C, strain chs3, stronger effect = lower value",0.994
same,normalized growth,"locus YBR171W, strain sec66, stronger effect = lower value",0.981
same,normalized growth,"locus YBR229C, strain ROT2, stronger effect = lower value",0.997
same,normalized growth,"locus YBR231C, strain swc5, stronger effect = lower value",0.974
same,normalized growth,"locus YBR279W, strain paf1, stronger effect = lower value",0.988
same,normalized growth,"locus YCL011C, strain gbp2, stronger effect = lower value",0.968
same,normalized growth,"locus YCL016C, strain dcc1, stronger effect = lower value",1.01
same,normalized growth,"locus YCL029C, strain bik1, stronger effect = lower value",0.972
same,normalized growth,"locus YCL061C, strain MRC1, stronger effect = lower value",1
same,normalized growth,"locus YCL069W, strain vba3, stronger effect = lower value",0.969
same,normalized growth,"locus YCR088W, strain abp1, stronger effect = lower value",1
same,normalized growth,"locus YDL005C, strain med2, stronger effect = lower value",0.97
same,normalized growth,"locus YDL035C, strain GPR1, stronger effect = lower value",0.986
same,normalized growth,"locus YDL040C, strain nat1, stronger effect = lower value",0.986
same,normalized growth,"locus YDL074C, strain BRE1, stronger effect = lower value",0.98
same,normalized growth,"locus YDL101C, strain DUN1, stronger effect = lower value",0.98
same,normalized growth,"locus YDL134C, strain PPH21, stronger effect = lower value",0.989
same,normalized growth,"locus YDL185W, strain tfp1, stronger effect = lower value",0.954
same,normalized growth,"locus YDL192W, strain arf1, stronger effect = lower value",0.974
same,normalized growth,"locus YDR001C, strain nth1, stronger effect = lower value",0.965
same,normalized growth,"locus YDR069C, strain doa4, stronger effect = lower value",0.959
same,normalized growth,"locus YDR101C, strain arx1, stronger effect = lower value",0.973
same,normalized growth,"locus YDR137W, strain rgp1, stronger effect = lower value",0.976
same,normalized growth,"locus YDR150W, strain NUM1, stronger effect = lower value",1
same,normalized growth,"locus YDR159W, strain sac3, stronger effect = lower value",0.969
same,normalized growth,"locus YDR162C, strain NBP2, stronger effect = lower value",0.992
same,normalized growth,"locus YDR195W, strain ref2",0.973
same,normalized growth,"locus YDR297W, strain sur2, stronger effect = lower value",0.996
same,normalized growth,"locus YDR318W, strain mcm21, stronger effect = lower value",0.949
same,normalized growth,"locus YDR334W, strain swr1, stronger effect = lower value",0.897 (active)
same,normalized growth,"locus YDR335W, strain msn5, stronger effect = lower value",0.97
same,normalized growth,"locus YDR388W, stronger effect = lower value",0.973
same,normalized growth,"locus YDR392W, strain spt3, stronger effect = lower value",0.958
same,normalized growth,"locus YDR502C, strain sam2, stronger effect = lower value",0.96
same,normalized growth,"locus YEL003W, strain gim4, stronger effect = lower value",0.964
same,normalized growth,"locus YEL037C, strain rad23, stronger effect = lower value",0.983
same,normalized growth,"locus YEL061C, strain CIN8 (second series), stronger effect = lower value",0.962
same,normalized growth,"locus YEL061C, strain CIN8, stronger effect = lower value",0.996
same,normalized growth,"locus YER015W, strain faa2, stronger effect = lower value",0.977
same,normalized growth,"locus YER016W, strain bim1, stronger effect = lower value",0.984
same,normalized growth,"locus YER110C, stronger effect = lower value",0.971
same,normalized growth,"locus YER111C, strain swi4, stronger effect = lower value",0.995
same,normalized growth,"locus YER155C, strain BEM2 (second series), stronger effect = lower value",0.826 (active)
same,normalized growth,"locus YER155C, strain BEM2, stronger effect = lower value",0.994
same,normalized growth,"locus YER167W, strain BCK2, stronger effect = lower value",0.997
same,normalized growth,"locus YFR010W, strain ubp6, stronger effect = lower value",0.975
same,normalized growth,"locus YGL078C, strain dbp3, stronger effect = lower value",0.984
same,normalized growth,"locus YGL086W, strain mad1, stronger effect = lower value",0.992
same,normalized growth,"locus YGL167C, strain pmr1, stronger effect = lower value",0.983
same,normalized growth,"locus YGL173C, strain kem1, stronger effect = lower value",0.996
same,normalized growth,"locus YGL227W, strain vid30, stronger effect = lower value",0.987
same,normalized growth,"locus YGL240W, strain doc1, stronger effect = lower value",0.965
same,normalized growth,"locus YGL248W, strain PDE1, stronger effect = lower value",0.996
same,normalized growth,"locus YGL253W, strain hxk2, stronger effect = lower value",0.969
same,normalized growth,"locus YGR135W, strain pre9, stronger effect = lower value",0.964
same,normalized growth,"locus YGR252W, strain gcn5, stronger effect = lower value",1.03
same,normalized growth,"locus YHR013C, strain ard1, stronger effect = lower value",0.954
same,normalized growth,"locus YHR027C, strain rpn1, stronger effect = lower value",0.982
same,normalized growth,"locus YHR030C, strain SLT2, stronger effect = lower value",0.986
same,normalized growth,"locus YHR079C, strain IRE1 (second series), stronger effect = lower value",0.96
same,normalized growth,"locus YHR079C, strain IRE1, stronger effect = lower value",0.953
same,normalized growth,"locus YHR094C, strain hxt1, stronger effect = lower value",0.971
same,normalized growth,"locus YHR129C, strain ARP1, stronger effect = lower value",0.995
same,normalized growth,"locus YHR142W, strain chs7, stronger effect = lower value",0.977
same,normalized growth,"locus YHR200W, strain rpn10, stronger effect = lower value",0.967
same,normalized growth,"locus YIL066C, strain RNR3, stronger effect = lower value",0.996
same,normalized growth,"locus YIL073C, strain SPO22, stronger effect = lower value",0.844
same,normalized growth,"locus YIL125W, strain kgd1, stronger effect = lower value",0.956
same,normalized growth,"locus YIR030C, strain dcg1, stronger effect = lower value",0.985
same,normalized growth,"locus YJL092W, strain hpr5, stronger effect = lower value",0.995
same,normalized growth,"locus YJL095W, strain BCK1 (second series), stronger effect = lower value",0.977
same,normalized growth,"locus YJL095W, strain BCK1, stronger effect = lower value",1.04 and 0.981
same,normalized growth,"locus YJL115W, strain asf1, stronger effect = lower value",0.972
same,normalized growth,"locus YJL129C, strain trk1, stronger effect = lower value",0.949
same,normalized growth,"locus YJL134W, strain LCB3, stronger effect = lower value",0.988
same,normalized growth,"locus YJL154C, strain vps35, stronger effect = lower value",0.972
same,normalized growth,"locus YJL164C, strain tpk1, stronger effect = lower value",0.987
same,normalized growth,"locus YJL166W, strain qcr8, stronger effect = lower value",0.983
same,normalized growth,"locus YJL168C, strain set2, stronger effect = lower value",0.974
same,normalized growth,"locus YJL187C, strain SWE1 (second series), stronger effect = lower value",0.991

# From PubChem BioAssay AID1159580 (chemical genetic matrix, 2015)
